PubChem BioAssay AID434970 (Sanford-Burnham Center for Chemical Genomics, 2010)
The campaign covered roughly 11,000 compounds. About 310 (2.8%) were called active. Cut-off read from the data, not from the text of the source: active = activity change below about -85%; inactive = the rest. Only a selection was taken, and actives are over-represented in it overall.

test system: intestinal alkaline phosphatase [Mus musculus]; assay: activators of mouse IAP, confirmation, biochemical, luminescence, single concentration (AID 434970); settings: purified mouse IAP, CDP-Star luminescence, 30 min, at 10 µM; activation factor: measured here: IAP activation factor, stronger effect = higher value; activity change, negative = activation: stronger effect = lower value

| SMILES | activation factor | activity change, negative = activation |
| --- | --- | --- |
| Clc1ccc(C(c2ccc(Cl)cc2)n2cc[n+](CC(OCc3ccc(Cl)cc3Cl)c3ccc(Cl)cc3Cl)c2)cc1 (stereo not given) | 31 | -3000% (active) |
| CC(CO)(CO)N=Cc1c(O)n(-c2cccc3ccccc23)c(=O)[nH]c1=O | 1.12 | -12.2% (inactive) |
| O=C(Cc1ccccc1)Oc1ccccc1N1C(=O)CCC1=O | 1.07 | -7.1% (inactive) |
| CCOC(=O)c1ccc(N2C(=O)CC(N3CC=C(c4ccc(F)cc4)CC3)C2=O)cc1 (stereo not given) | 0.996 | 0.45% (inactive) |
| CCOc1ccc2nc(N3CCC(C(=O)N4CCC5(CC4)OCCO5)CC3)sc2c1 | 0.97 | 3% (inactive) |
| Cc1nc2cc(F)ccc2n1C1CCN(Cc2nnnn2CCc2ccccc2)CC1 | 1.13 | -13.2% (inactive) |
| Cc1cc(NC(=O)COC(=O)c2c(C)nn(Cc3ccccc3)c2Cl)no1 | 0.971 | 2.9% (inactive) |
| CN1CCN(Cc2cc(C(C)(C)C)c(O)c(C(C)(C)C)c2)CC1 | 0.944 | 5.6% (inactive) |
| CSc1ccc(C(=O)C(C)(C)N2CCOCC2)cc1 | 0.965 | 3.5% (inactive) |
| Cc1ccc(CN2C3CCCC2CC(NC(=O)Nc2cccc(F)c2)C3)cc1 (stereo not given) | 4.48 | -348% (active) |
| CCc1ccc(N2C(=O)NC(=O)C(Cc3ccc(OC)cc3OC)C2=O)cc1 (stereo not given) | 1.06 | -5.6% (inactive) |
| CCOC(=O)c1c(-n2c(C)cc(C=C3C(=O)NC(=S)NC3=O)c2C)sc2c1CCCC2 | 0.649 | 35.1% (inactive) |
| Cc1cc(C)cc(NC(=S)NC2CC3CCCC(C2)N3Cc2cccs2)c1 (stereo not given) | 2.5 | -150% (active) |
| Cc1ccc(CN2C3CCCC2CC(NC(=S)NCc2ccccc2)C3)cc1 (stereo not given) | 2.88 | -188% (active) |
| CCOP(=O)(C(NC(=O)c1ccccc1Cl)=C(Cl)Cl)c1ccccc1 (stereo not given) | 1.07 | -6.55% (inactive) |
| CC1(C)CSC(Nc2ccc(F)c(Cl)c2)=N1 | 0.924 | 7.6% (inactive) |
| COc1ccc(P2(=O)Nc3ccccc3N2)cc1 | 0.951 | 4.95% (inactive) |
| O=[N+]([O-])c1cc(S(=O)(=O)c2ccc(O)c([N+](=O)[O-])c2)ccc1O | 0.471 | 52.9% (inactive) |
| O=C(Cn1cnc2ccccc2c1=O)NCCC(=O)N1CCC2(CC1)OCCO2 | 1.09 | -9.25% (inactive) |
| COc1ccc(-n2c(=O)[nH]c3ccccc3c2=O)c(OC)c1 | 1.08 | -7.55% (inactive) |
